Data on eight compounds can be found in PubChem BioAssay (Tox21).

A short description of test [1]: qHTS assay to identify small molecule antagonists of the estrogen related receptor (ERR) signaling pathway from Tox21 library - cell viability counter screen (AID 1224834). Further: on the % scale 0 is the no-effect control and ±100 the full control effect; nearly all actives have a fitted effect of over 30% in size. The method, boiled down: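 ERR reporter cells were plated 6 h before compound addition, then exposed to test compounds in DMSO for 17.5 h at 37 C. Viability was read as CellTiter-Fluor fluorescence after a 30-minute incubation at 37 C.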
A general note: Quantitative high-throughput screening tests each substance at several concentrations.

In test [2] the target is Luciferin 4-monooxygenase (Photinus pyralis) (UniProt P08659). The experiment in a line: qHTS assay to identify small molecule inhibitors of firefly luciferase (AID 1224835). Further: on the % scale 0 is the no-effect control and ±100 the full control effect; nearly all actives have a fitted effect of over 25% in size. The method, boiled down: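 Biochemical qHTS: compounds run as interplate titrations against purified firefly enzyme, with D-luciferin and ATP each at its KM concentration. Light output recorded by CCD imaging.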

A short description of test [3]: qHTS assay to identify small molecule agonists of the constitutive androstane receptor (CAR) signaling pathway - cell viability counter screen (AID 1224836). Further: on the % scale 0 is the no-effect control and ±100 the full control effect; nearly all actives have a fitted effect of over 45% in size. The method in brief: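 Cells were seeded and incubated 4 hrs. Compounds were added across 15 concentrations together with PK11195 at 0.75 uM final. Plates were incubated 23 hrs at 37 C. CellTiter-Fluor was added and fluorescence measured.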

A short description of test [4]: qHTS assay to identify small molecule antagonists of the constitutive androstane receptor (CAR) signaling pathway - cell viability counter screen (AID 1224837). Further: on the % scale 0 is the no-effect control and ±100 the full control effect; nearly all actives have a fitted effect of over 45% in size. The method, boiled down:
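HepG2 cells stably expressing hCAR and a CYP2B6-2.2kb reporter were plated and pre-incubated 4 hr at 37 C/5% CO2, then given compounds at 15 concentrations plus 50 nM CITCO (final). After 23 hr, viability was read by CellTiter-Fluor fluorescence.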

For test [5], the target named is Nuclear receptor subfamily 1 group I member 3 (Homo sapiens) (UniProt Q14994). The experiment in a line: qHTS assay to identify small molecule antagonists of the constitutive androstane receptor (CAR) signaling pathway (AID 1224838). Further: on the % scale 0 is the no-effect control and ±100 the full control effect; nearly all actives have a fitted effect of over 40% in size. The method in brief: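 HepG2 cells stably co-transfected with hCAR and a CYP2B6-2.2kb luciferase reporter were seeded 4 h before compound addition at 15 concentrations. Cells were stimulated with 50 nM CITCO (final) for 24 h at 37 C; luciferase luminescence was then read.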

Test [6] shares this target. The experiment in a line: qHTS assay to identify small molecule agonists of the constitutive androstane receptor (CAR) signaling pathway (AID 1224839). Further: on the % scale 0 is the no-effect control and ±100 the full control effect; nearly all actives have a fitted effect of over 15% in size. The method in brief:
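Cells were plated and incubated 4 hrs, then dosed with compounds at 15 concentrations. PK11195 was added to 0.75 uM final. After 24 hrs at 37 C, luciferase luminescence was measured.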

Test [7] is described as follows: qHTS assay to identify small molecule antagonists of the estrogen related receptor signaling pathway with the pleiotropic PPARgamma coactivator (PGC) from Tox21 10K library - cell viability counter screen (AID 1224840; active means well fitted cell-killing curve with a large enough effect in the repeat runs, not every such curve was filed as active; further: on the % scale 0 is the no-effect control and ±100 the full control effect; nearly all actives have a fitted effect of over 40% in size). The method in brief:
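PGC/ERR cells were seeded at 2,000 cells/well and left 6 hours at 37 C/5% CO2 before pin-tool addition of compounds in DMSO. After 17.5 hours at 37 C, CellTiter-Fluor was added and fluorescence read 30 minutes later.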

The nature of test [8]: qHTS assay to identify small molecule agonists of the hypoxia (HIF-1) signaling pathway - cell viability counter screen (AID 1224844; calls by dose curve; further: on the % scale 0 is the no-effect control and ±100 the full control effect; nearly all actives have a fitted effect of over 50% in size). The method, boiled down: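 HRE-bla ME-180 cells in medium with 0.5% dialyzed FBS were preincubated 5 hrs at 37C, exposed to compounds for 17 hrs, then viability was read as CellTiter-Glo luminescence after 30 min at room temperature, in the reporter wells.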

The nature of test [9]: qHTS assay to identify small molecule agonists of H2AX (AID 1224845; active means well fitted activation curve with a large enough effect in the signal ratio in the repeat runs, not every such curve was filed as active; the % refers to the signal ratio; further: on the % scale 0 is the no-effect control and ±100 the full control effect). The method in brief:
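Wild-type CHO-K1 cells, plated overnight, exposed 3hr at 37C to 15 concentrations (0.76% DMSO final). Lysed, then HTRF anti-pH2AX (S139) cryptate and anti-H2AX-d2 antibodies, 24 hr room temperature; 665/620 nm emission read.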

The nature of test [10]: qHTS assay to identify small molecule agonists of the hypoxia (HIF-1) signaling pathway (AID 1224846; active means well fitted activation curve with a large enough effect in the signal ratio in the repeat runs, not every such curve was filed as active; the % refers to the signal ratio; further: on the % scale 0 is the no-effect control and ±100 the full control effect). The method, boiled down: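 HRE-bla ME-180 cells (beta-lactamase reporter under hypoxia response element) were plated at 2,000 cells/well in medium with 0.5% dialyzed FBS, rested 5 hrs, then given compounds in DMSO for 17 hrs at 37C, 5% CO2. Reporter induction was read with CCF4-AM FRET substrate.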

Test [11] is described as follows: qHTS assay to identify small molecule agonists of H2AX - cell viability counter screen (AID 1224847; calls by dose curve; further: top concentration of the series differs between compounds; on the % scale 0 is the no-effect control and ±100 the full control effect; nearly all actives have a fitted effect of over 30% in size). The method, boiled down: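 Cytotoxicity counter screen in wild-type CHO-K1 cells: a 3 hr compound treatment at 37C across 15 concentrations, followed by CellTiter-Glo luminescence to gauge viable cells.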
Test [12] is described as follows: qHTS RealTime-Glo MT Cell Viability Assay in HepG2 cells - 24 hour (AID 1224867). Further: on the % scale 0 is the no-effect control and ±100 the full control effect; nearly all actives have a fitted effect of over 50% in size. The method in brief:
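Compound treatment began 5 h after plating HepG2 cells (600/well) with NanoLuc luciferase and prosubstrate. Plates stayed at 37 C for 40 h; luminescence was captured at six time points, 0 h through 40 h.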

The nature of test [13]: qHTS RealTime-Glo MT Cell Viability Assay in HEK293 cells - 32 hour (AID 1224868). Further: top concentration of the series differs between compounds; on the % scale 0 is the no-effect control and ±100 the full control effect; nearly all actives have a fitted effect of over 50% in size. The method in brief:
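Quantitative high-throughput screen of the Tox21 10K library in HEK293: cells and RealTime-Glo reagents plated together, compound added at 5 h, luminescence monitored through 40 h at 37 C.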

Test [14] is described as follows: A CellTox Green Cytotoxicity Assay to monitor cytotoxicity in HEK293 cells - 0 hour (AID 1224869). Further: on the % scale 0 is the no-effect control and ±100 the full control effect; nearly all actives have a fitted effect of over 50% in size. The method in brief: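 HEK293 cells premixed with CellTox Green dye were seeded at 600 cells/well and left 5 h at 37 C/5% CO2 before pin transfer of 23 nL compound in DMSO. Fluorescence from dye bound to dead-cell DNA was read during 40 h treatment.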
The nature of test [15]: qHTS RealTime-Glo MT Cell Viability Assay in HepG2 cells - 40 hour (AID 1224870). The method, boiled down: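 HepG2 cells (600/well) mixed with RealTime-Glo MT reagent, settled 5 h at 37 C/5% CO2 before compound addition. Nonlytic NanoLuc luminescence from viable-cell prosubstrate reduction read repeatedly during 40 h treatment at 37 C.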
The target in test [16] is Thyrotropin receptor (Homo sapiens) (UniProt P16473). The experiment in a line: qHTS assay to identify small molecule agonists of the thyroid stimulating hormone receptor (TSHR) signaling pathway (AID 1224843; calls by dose curve; further: on the % scale 0 is the no-effect control and ±100 the full control effect; nearly all actives have a fitted effect of over 45% in size). The method, boiled down: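 TSHR-HEK293 cells in agonist mode, 30 min room-temperature step, then cAMP measured by competitive HTRF (cAMP-d2 with anti-cAMP cryptate) after 1 h at room temperature. Tested at 15 concentrations in triplicate.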

Test [17] is described as follows: qHTS assay to identify small molecule antagonists of the estrogen related receptor signaling pathway with the pleiotropic PPARgamma coactivator (PGC) from Tox21 10K library (AID 1224841; call rule not given here). The method, boiled down: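 PGC/ERR reporter cells were seeded at 2,000 cells/well and held 6 hours at 37 C/5% CO2 before pin-tool addition of compounds in DMSO. After 18 hours at 37 C, One-Glo was added and luminescence read after 30 minutes at room temperature.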

Test [18] is described as follows: qHTS assay to identify small molecule agonists of the estrogen related receptor signaling pathway with the pleiotropic PPARgamma coactivator (PGC) from Tox21 10K library (AID 1224842). Further: on the % scale 0 is the no-effect control and ±100 the full control effect; nearly all actives have a fitted effect of over 15% in size. The method, boiled down:
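PGC/ERR reporter cell line, 2,000 cells per well, incubated 6 h at 37 C before 23 nL compound in DMSO was added. After 18 h at 37 C, One-Glo luminescence read following 30 min at room temperature.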

Test [19] can be described thus: qHTS assay to identify small molecule antagonists of the estrogen related receptor (ERR) signaling pathway from Tox21 library (AID 1224848). The method in brief: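 ERR reporter cell line (from NTP) seeded 2,000 cells/well, rested 6 h at 37 C/5% CO2, then pin-dosed with compounds in DMSO. After 18 h at 37 C, ONE-Glo added; luminescence read after 30 min at room temperature.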

The nature of test [20]: qHTS assay to identify small molecule agonists of the estrogen related receptor (ERR) signaling pathway from Tox21 library (AID 1224849; calls by dose curve; further: on the % scale 0 is the no-effect control and ±100 the full control effect; nearly all actives have a fitted effect of over 15% in size). The following applies: ERR reporter cell line, ONE-Glo luciferase, 18 h; at 92.4 µM (top of the series) unless noted. The method in brief:
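ERR reporter cell line (NTP) seeded, rested 6 h at 37 C/5% CO2, then pinned with Tox21 compounds in DMSO. After 18 h at 37 C, ONE-Glo luciferase luminescence was read following 30 min at room temperature.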

Values without a mark were called inactive. Records with an inconclusive call do not appear. Activity calls are given as the source filed them. Unless noted, the call rests on the fitted dose curve; in most records, active means well fitted curve in the direction sought with a large enough effect in the repeat runs; inconclusive means weak or mixed curves; inactive means no such curve, though single readings can be large; an effect the other way counts as inactive or inconclusive.

Sequence of Nuclear receptor subfamily 1 group I member 3 (Homo sapiens) (Q14994 whole entry, looked up): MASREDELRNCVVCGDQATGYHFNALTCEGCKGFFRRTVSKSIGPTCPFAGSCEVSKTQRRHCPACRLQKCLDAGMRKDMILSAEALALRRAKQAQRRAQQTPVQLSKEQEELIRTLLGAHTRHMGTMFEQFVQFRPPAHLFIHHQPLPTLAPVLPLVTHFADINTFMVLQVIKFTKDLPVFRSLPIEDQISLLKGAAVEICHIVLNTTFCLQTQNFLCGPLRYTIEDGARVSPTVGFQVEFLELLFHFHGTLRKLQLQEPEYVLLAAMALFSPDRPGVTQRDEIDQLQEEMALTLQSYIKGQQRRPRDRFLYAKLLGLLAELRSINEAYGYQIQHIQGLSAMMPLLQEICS
Sequence of Luciferin 4-monooxygenase (Photinus pyralis) (P08659 whole entry, looked up): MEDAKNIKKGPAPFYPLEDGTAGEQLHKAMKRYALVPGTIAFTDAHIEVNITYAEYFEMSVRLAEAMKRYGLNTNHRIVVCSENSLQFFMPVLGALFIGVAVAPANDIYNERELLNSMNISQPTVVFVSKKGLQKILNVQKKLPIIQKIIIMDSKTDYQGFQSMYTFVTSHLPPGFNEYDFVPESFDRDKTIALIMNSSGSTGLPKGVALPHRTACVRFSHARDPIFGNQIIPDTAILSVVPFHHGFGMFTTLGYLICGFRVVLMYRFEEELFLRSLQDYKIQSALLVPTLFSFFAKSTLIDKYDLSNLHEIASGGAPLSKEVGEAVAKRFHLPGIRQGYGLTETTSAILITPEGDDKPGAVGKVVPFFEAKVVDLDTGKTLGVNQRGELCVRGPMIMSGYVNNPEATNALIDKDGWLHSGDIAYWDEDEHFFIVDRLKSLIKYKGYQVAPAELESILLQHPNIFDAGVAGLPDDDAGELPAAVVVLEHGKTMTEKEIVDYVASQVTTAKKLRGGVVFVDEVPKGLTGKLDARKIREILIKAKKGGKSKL
Sequence of Thyrotropin receptor (Homo sapiens) (P16473 whole entry, looked up): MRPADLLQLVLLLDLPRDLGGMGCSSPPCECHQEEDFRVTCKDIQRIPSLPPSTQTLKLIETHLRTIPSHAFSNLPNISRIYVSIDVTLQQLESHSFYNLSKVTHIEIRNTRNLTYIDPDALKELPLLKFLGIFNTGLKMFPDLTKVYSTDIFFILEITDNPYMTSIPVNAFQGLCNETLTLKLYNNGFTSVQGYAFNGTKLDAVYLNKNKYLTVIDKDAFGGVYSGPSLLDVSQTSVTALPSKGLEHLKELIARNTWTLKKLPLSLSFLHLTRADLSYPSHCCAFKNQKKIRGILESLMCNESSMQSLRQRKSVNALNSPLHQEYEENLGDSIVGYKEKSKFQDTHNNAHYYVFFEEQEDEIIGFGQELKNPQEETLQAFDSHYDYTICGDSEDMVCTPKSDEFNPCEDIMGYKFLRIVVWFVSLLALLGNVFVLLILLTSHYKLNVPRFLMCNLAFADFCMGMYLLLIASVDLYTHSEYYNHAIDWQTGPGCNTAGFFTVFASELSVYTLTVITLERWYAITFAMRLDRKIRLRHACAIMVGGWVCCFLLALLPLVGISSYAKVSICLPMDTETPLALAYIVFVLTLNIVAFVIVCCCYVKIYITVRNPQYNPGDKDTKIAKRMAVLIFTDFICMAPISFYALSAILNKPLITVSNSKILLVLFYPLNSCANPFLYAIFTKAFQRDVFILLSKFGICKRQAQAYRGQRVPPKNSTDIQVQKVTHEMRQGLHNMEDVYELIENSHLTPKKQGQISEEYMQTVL

With `OCc1ccccc1O`, the Potency entry in test [1], in test [2], in test [3], in test [4], in test [5] and in [6] was “inactive” in each case. Besides, the Potency entry in [7], in [8], in test [9], in test [11], in test [12] and in test [13] was “inactive” in each case. Besides, the Potency entry in test [14] and in test [15] was “inactive” throughout. Further, in test [10], the compound was called inactive.

`Cc1ccsc1C(=CCCN1CCC[C@@H](C(=O)O)C1)c1sccc1C`: the Potency entry in test [1], in test [2], in test [3], in [4], in test [5] and in test [6] was “inactive” in each case. Further, the Potency entry in test [7], in [16], in test [8], in test [9], in test [11] and in [12] was “inactive” in each case. Further, the Potency entry in [13], in test [14] and in [15] was “inactive” in each case. Besides, the compound was classed as inactive in test [10].

Regarding `NC(=O)NS(=O)(=O)c1ccc(Cl)cc1`, the Potency result in test [1], in [2], in test [3], in test [4], in test [5] and in test [6] was “inactive” in each case. In addition, the Potency result in [7], in test [16], in test [8], in [9], in test [11] and in test [12] was “inactive” in each case. Also, the Potency result in test [13], in test [14] and in test [15] was “inactive” in each case. Also, in test [10], the compound was called inactive.

For the compound `CC(=O)O[C@H]1CC[C@@]2(C)C(=CC[C@@H]3[C@@H]2CC[C@]2(C)C(C(C)=O)=CC[C@@H]32)C1`, the Potency result in test [1], in test [2], in test [3], in test [4], in [5] and in test [6] was “inactive” each time. Moreover, the Potency result in test [7], in [16], in test [8], in test [9], in test [12] and in test [14] was “inactive” throughout. In test [15], the Potency entry was “inactive”. Besides, in test [10], the call was inactive.

For the compound `C=CC1CO1` (centres undefined), the Potency entry in test [1], in test [2], in test [3], in [4], in test [7] and in test [16] was “inactive” in each case. The Potency entry in [8], in test [9], in test [11], in test [12], in test [13] and in [14] was “inactive” each time. The Potency entry in [15] was “inactive”. Besides, the call in test [10] was inactive.

As to `Oc1ccccc1F`, the Potency entry in [1], in [2], in test [3], in test [4], in test [7] and in test [16] was “inactive” in each case. Besides, the Potency entry in test [8], in test [9], in test [11], in test [12], in test [13] and in test [14] was “inactive” throughout. In addition, in test [15], the Potency entry is “inactive”. Also, the compound was classed as inactive in [10].

Take `CC1=C2[C@H](/C=C(\C)C(=O)O)CC[C@@H](C)[C@H]2CC1`: the Potency entry in test [1], in [2], in test [3], in [4], in test [5] and in [7] was “inactive” in each case. The Potency result in test [17], in test [18], in test [16], in test [9], in test [11] and in test [12] was “inactive” in each case. Also, the Potency result in [14] and in [15] was “inactive” throughout. Further, in [10], the outcome was inactive. Besides, in [19], the Potency is 56.5 µM (active). Moreover, the activity change, positive = activation in [20] is -46%.

On to `CN(CC1(C)CCCO1)S(=O)(=O)c1ccc(Cl)c(S(N)(=O)=O)c1` (centres undefined), for which the Potency entry in [1], in test [2], in test [3], in test [4], in [7] and in test [16] was “inactive” in each case. The Potency entry in test [8], in [9], in [11], in test [13], in test [14] and in test [15] was “inactive” each time. For the same compound, the outcome in [10] was inactive.
